Pol eta inh-1 – blocks human DNA polymerase eta activity; AID 588591; Q9Y253; actives 1.2% (n = 390,000); Potency, µM (doses to about 114 µM), inactives show top-dose activity change, negative = inhibition, most hits filed as inhibitors; recombinant Pol eta, fluorescent DNA replication assay; note: % is set by controls: 0 for no effect and ±100 for the full control effect
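Pol eta at 10 nM preincubated with compounds 15 min at room temperature; reaction started with fluorescent substrate (50 nM final) and read kinetically at 0 and 10 min.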
Pol beta inh – DNA polymerase beta (human) inhibition | actives 1.3% (n = 340,000) | Potency, µM (series often up to 114 µM), inactives show at the top dose activity change, negative = inhibition, actives largely listed as inhibitors | AID 485314 | P06746 | Pol beta primer extension/strand displacement, fluorescence kinetic; note: % is set by controls: 0 for no effect and ±100 for the full control effect
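Kinetic readout of DNA synthesis with strand displacement by Pol beta. Compound and 10 nM enzyme sit 15 min at room temperature; 50 nM substrate starts the reaction, read immediately and at 10 min.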
FEN1 inhibitor – human FEN1 inhibition | P39748 | Recombinant FEN1 flap cleavage, fluorescence, 15 min | Potency, µM (doses to about 114 µM), inactives show at the highest dose activity change, negative = inhibition, hits mostly inhibitors | actives 0.35% (n = 390,000) | AID 588795; note: % is set by controls: 0 for no effect and ±100 for the full control effect; nearly all actives have a fitted effect of over 65% in size
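In this screen, 50 nM flap DNA substrate was added to 10 nM FEN1 pretreated with compound for 15 min at room temperature; cleavage was followed with reads at 0 and 15 min, and Hill fitting gave concentration–response parameters.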
WRN inhibitor – WRN helicase (human) inhibition; Q14191; Potency, µM (titrated, usually from 114 µM), inactives show top-dose activity change, negative = inhibition, most hits filed as inhibitors; WRN helicase unwinding, fluorescent forked duplex, kinetic; actives 0.46% (n = 360,000); note: % is set by controls: 0 for no effect and ±100 for the full control effect; nearly all actives have a fitted effect of over 55% in size
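Primary qHTS, 1536-well format. 20 nM WRN + compound, 15 min RT; start with 100 nM forked fluorophore/quencher duplex, 2 mM ATP (final); kinetic read ex 525/em 598 nm.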
Pol iota inh – blocks human DNA polymerase iota activity | Pol iota fluorescent replication assay, 10 min | Potency, µM (titrated, usually from 115 µM), for inactives: at the highest dose activity, negative = inhibition, actives largely listed as inhibitors | actives 1% (n = 390,000) | AID 588590
Target sequence (Q9UNA4 whole entry, looked up): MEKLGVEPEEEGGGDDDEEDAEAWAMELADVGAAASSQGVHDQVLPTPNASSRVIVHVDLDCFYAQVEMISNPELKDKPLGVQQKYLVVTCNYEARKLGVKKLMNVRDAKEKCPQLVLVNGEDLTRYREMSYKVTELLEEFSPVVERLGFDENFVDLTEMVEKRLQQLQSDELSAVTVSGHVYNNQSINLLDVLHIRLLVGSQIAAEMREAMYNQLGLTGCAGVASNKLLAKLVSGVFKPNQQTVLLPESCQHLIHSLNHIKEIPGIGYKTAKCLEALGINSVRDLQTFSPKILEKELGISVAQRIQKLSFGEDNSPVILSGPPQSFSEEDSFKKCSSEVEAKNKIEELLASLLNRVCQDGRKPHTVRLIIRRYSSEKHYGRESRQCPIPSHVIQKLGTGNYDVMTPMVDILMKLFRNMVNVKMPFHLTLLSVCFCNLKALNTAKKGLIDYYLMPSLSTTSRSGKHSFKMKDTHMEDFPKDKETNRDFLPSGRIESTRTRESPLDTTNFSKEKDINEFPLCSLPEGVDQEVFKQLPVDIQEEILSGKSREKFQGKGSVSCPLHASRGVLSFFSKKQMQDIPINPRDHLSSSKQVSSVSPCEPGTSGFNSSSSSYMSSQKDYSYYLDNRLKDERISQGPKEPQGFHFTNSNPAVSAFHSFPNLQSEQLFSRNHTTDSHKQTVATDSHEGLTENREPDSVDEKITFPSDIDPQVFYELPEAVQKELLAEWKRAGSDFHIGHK
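Pol iota at 10 nM preincubated 15 min with compounds at room temperature; reaction started with fluorescent substrate, 50 nM final. Fluorescence read kinetically at 0 and 10 min; buffer-only wells as negative control.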
Pol kappa inh-1 – inhibitors of human DNA polymerase kappa; Q9UBT6; purified Pol kappa, fluorescent DNA synthesis assay, 10 min; Potency, µM (top dose mostly 107 µM), for the others: at the highest dose activity, negative = inhibition, usual class: inhibitors; actives 0.53% (n = 400,000); AID 588579; note: % is set by controls: 0 for no effect and ±100 for the full control effect
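Activity was followed as the change in fluorescence between reads at 0 and 10 min after starting the reaction with 50 nM substrate. Beforehand, 10 nM polymerase had been preincubated with compound for 15 min at room temperature.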
TbPGK inh – validation of Trypanosoma brucei phosphoglycerate kinase inhibitors; shares compounds with Pol kappa inh-1; TbPGK coupled GAPDH assay, Kinase-Glo luminescence; Potency, µM (titrated, usually from 57.5 µM), for inactives: top-dose activity change, negative = inhibition, actives largely listed as inhibitors; actives 79% (n = 500); AID 686980; note: % is set by controls: 0 for no effect and ±100 for the full control effect; nearly all actives have a fitted effect of over 65% in size
Pol iota confirm – Confirm cherry-picked inhibitors of human polymerase iota; shares compounds with Pol kappa inh-1; Potency, µM, most hits filed as inhibitors; AID 720496; Pol iota primer extension, TAMRA/BHQ fluorescence; actives 77% (n = 1,500)
Pol kappa inh-2 – confirmation of human DNA polymerase kappa inhibitors. purified Pol-kappa, fluorescent strand-displacement substrate. actives 76% (n = 920). shares compounds with Pol eta inh-1. Potency, µM, actives largely listed as inhibitors
Pol eta inh-2 – confirmation of human DNA polymerase eta inhibitors | shares compounds with Pol eta inh-1 | Pol eta primer extension, TAMRA/BHQ fluorescence, 10 min | Potency, µM, hits mostly inhibitors | actives 64% (n = 2,600)
Starred values were filed as active, the others as inactive; ? = inconclusive; . = not tested or not shown; [ ] = remark or other dose. Shown are actives, neighbours in structure and some others; about 2.4% of the full set was active somewhere. Calls come from the whole dose curve; as a rule, active = well fitted curve in the direction sought with a large enough effect; inconclusive = small, poorly fitted or top-dose-only effect, or another doubt; inactive = no such curve, though single readings can be large; an effect the other way counts as inactive or inconclusive. Potency is the fitted concentration of half-maximal effect.

SMILES | Pol eta inh-1 | Pol beta inh | FEN1 inhibitor | WRN inhibitor | Pol iota inh | Pol kappa inh-1 | Pol iota confirm | Pol eta inh-2 | others
CCOC(=O)c1c(NC(=O)CSc2cn(CCNC(=O)c3ccccc3OC)c3ccccc23)sc2c1CCC2 | -8% | -1% | -3% | . | 22% | 0% | . | .
CCc1ccc(Sc2cc(C(=O)O)c3ccccc3n2)cc1 | -8% | -15% | 16% | . | 3% | -4%[60.1 µM] | . | .
COc1ccc(C=C2SC(=O)NC2=O)cc1OC | ? | . | 2% | -3% | -4% | -2% | . | .
C=C(C)C(=O)N1CC2(CC(c3cccc(NC(=O)/C=C\C=C/C)c3)=NO2)C[C@H]1C(N)=O (stereo partly drawn) | 13µM* | ? | -15% | ? | 11µM* | 40µM* | 13* | 19*
Cc1cc(C=O)c(C)n1-c1ccc(Cl)c(C(=O)O)c1 | 3.2µM* | 3.2µM* | ? | ? | 5.6µM* | 22µM* | 11* | 6* | TbPGK inh=12µM*
Oc1ccc(C=Nc2ccc(N3CCOCC3)cc2)c(O)c1 | 14µM* | 4% | 3% | -23%[57.1 µM] | ? | -41% | ? | ?
O=C(O)c1ccc(Nc2nc(-c3cc4ccccc4oc3=O)cs2)cc1O | 25µM* | 100µM* | ? | ? | 22µM* | 56µM* | ? | 67* | Pol kappa inh-2=75*
COc1ccc(/C=N/NC(=O)c2cc(O)c(O)c(O)c2)cc1Cn1cc([N+](=O)[O-])cn1 | 2.8µM* | 0.56µM* | ? | 8.9µM* | 3.2µM* | 4µM* | 8.4* | 15* | TbPGK inh=?
COc1ccccc1/C=C/C(=O)c1cc(Br)ccc1OC(=O)c1ccco1 | 4% | . | -5% | 0% | -6% | -23% | . | .
CCOc1cc(/C=N/N=C2/NC(=O)C(CC(=O)O)S2)ccc1OCc1ccc(Cl)cc1Cl (stereo not drawn) | 32µM* | 22µM* | ? | ? | ? | ? | 75* | 76* | Pol kappa inh-2=75*
Cc1cc(C)cc(Nc2cc(C(=O)NCc3ccccc3)c3ccccc3n2)c1 | -22% | -13% | 3% | . | 4% | -9% | . | .
COc1ccccc1-n1c(SCC(=O)N2CCOCC2)nc2ccccc2c1=O | -2% | 19% | -5% | 3% | 59% | -1% | . | .
O=c1cc(O)c2sc3nc(-c4cccnc4)cc(C(F)(F)F)c3c2[nH]1 | ? | 13µM* | ? | ? | 18µM* | ? | 67* | ?
CCn1c(C)c(C2=CCN(S(=O)(=O)c3ccccc3)CC2)c2ccccc21 | -21% | -11% | -9% | -13% | -5% | -12% | . | .
Cc1ccc(CNc2ccc(O)cc2)cc1 | 28µM* | ? | ? | ? | 3.5µM* | ? | ? | ?
COC(CNC(=O)C1CCN(S(=O)(=O)c2ccc3nc4c(c(C(=O)O)c3c2)CC(C)CC4)CC1)OC (stereo not drawn) | 14µM* | -16% | -2% | -26%[11.6 µM] | ? | ? | 21* | 5.4*
CCN(CC)c1ccc2c(c1)oc(=O)c1c(Cl)cc(=O)oc12 | 14µM* | -15% | -22% | -9%[57.1 µM] | 14µM* | ? | ? | ?
O=C(Cn1c(=O)n(-c2ccccc2)c(=O)c2c3c(sc21)CCC3)c1ccc(Br)cc1 | 1% | 0% | -2% | . | -3% | -16% | . | .
Cc1ccc(C(=O)O/N=C(\N)c2nonc2N)cc1 | -20% | 1% | 6% | 4% | 142% | -1% | . | . | TbPGK inh=23µM*
N#CC(C#N)=Cc1cccn1-c1ccc(C(=O)O)cc1 | 10µM* | 5µM* | -17% | 56µM* | 18µM* | 40µM* | 19* | 27* | Pol kappa inh-2=17*
CCc1cc(=O)oc2c(C)c(OCC(=O)Nc3ccc(S(=O)(=O)N(CC)CC)cc3)ccc12 | -11% | 15% | 1% | . | ? | ? | . | .
Cc1ccc(/C=C/C(=O)NCc2ccccn2)o1 | 3.2µM* | 18µM* | -26% | 50µM* | 16µM* | 45µM* | 19* | 27* | Pol kappa inh-2=15*
CCCCCc1ccc(-c2cn(Cc3ccc4c(c3)C(=O)c3ccccc3C4=O)nn2)cc1 | . | . | 19% | . | 31% | -9% | . | .
OC[C@@H]1OC(O)[C@@H](O)[C@H](O)[C@@H]1O (stereo partly drawn) | . | . | . | . | . | 5%[60.1 µM] | . | .
COc1ccc(NS(=O)(=O)c2ccc(N)c(C(=O)O)c2)cc1 | 2% | -1% | 7% | -1% | 1% | -1% | . | .
SMILES | Pol eta inh-1 | Pol beta inh | FEN1 inhibitor | WRN inhibitor | Pol iota inh | Pol kappa inh-1 | Pol iota confirm | Pol eta inh-2 | others
Cc1ccc(S(=O)(=O)Oc2ccc(/C=C3\C(=N)N4N=C(S(C)(=O)=O)SC4=NC3=O)cc2)cc1 | 20µM* | ? | ? | ? | 16µM* | -26% | ? | 76*
O=C(O)C1=NN(c2cc(Cl)c(S(=O)(=O)O)cc2Cl)C(=O)C1 | 22µM* | . | ? | ? | 1.6µM* | 79µM* | . | ? | TbPGK inh=9.2µM*;Pol kappa inh-2=15*
COc1ccc(OC)c(CNS(=O)(=O)c2c(C(=O)N3CCC(C)CC3)c(C)n(C)c2C)c1 | -6% | -12% | 18% | . | 21% | -10%[60.1 µM] | . | .
COc1cc(/C=C2/C(=N)N3C(=NC2=O)SN=C3S(C)(=O)=O)ccc1OS(=O)(=O)c1ccc(C)cc1 | 79µM* | ? | -20% | ? | ? | -28% | ? | 30*
COc1ccc(/C=C2\SC(=S)N(CCCC(=O)Nc3ccc(O)cc3)C2=O)cc1 | 17% | -1% | 6% | -7% | 7% | 8% | . | .
COc1cc(/C=C(\C#N)C(=O)c2ccc(O)c(O)c2)cc(I)c1O | 0.89µM* | 0.6µM* | 3.5µM* | 1.2µM* | 0.89µM* | 0.42µM* | 6.7* | 5.4* | TbPGK inh=3.7µM*;Pol kappa inh-2=2.4*
CCC(=O)N1c2ccccc2CC1C(=O)NCCCN1CCN(c2ccc(OC)cc2)CC1 (stereo not drawn) | -10% | -16% | -2% | . | 31% | -1%[60.1 µM] | . | . | TbPGK inh=-1%
Cc1cc(N/N=C/c2ccc(O)cc2)nc(NS(=O)(=O)c2ccccc2)n1 | 20µM* | 18µM* | -7% | -28%[57.1 µM] | ? | ? | . | ? | TbPGK inh=5.2µM*

High-throughput results deposited in PubChem by National Center for Advancing Translational Sciences (NCATS).
